This is one part of a sample in which hits are shown more often than they occur.
GIRK2 act – Activates human GIRK2-containing potassium channels | P48051 | HEK293 GIRK2/NPY4 cells, thallium flux fluorescence | activation (% efficacy), % for hits at 75 µM | 34,000 tested, under 10 active | AID 1259324;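 active = primary screen hit, no activity in plain HEK293 cells, and in GIRK2-only cells above 5% efficacy rising with concentration; inactive = the rest, including fluorescent compounds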;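 note: efficacy is normalized control-subtracted fluorescence 15 s after thallium addition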
AMPAR-TARP mod – modulates AMPAR-stargazin complexes; actives 3.5% (n = 40,000); calls only at 30 µM; HEK293 GluA2+stargazin, membrane potential dye (FDSS), glutamate EC50; hits were called plate by plate, in both directions; O88602+P19491; AID 1259245;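 active = any of four per-well response measures lying three or more SD from its plate-wide compound average, in either direction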
Target sequence (O88602 whole entry, looked up): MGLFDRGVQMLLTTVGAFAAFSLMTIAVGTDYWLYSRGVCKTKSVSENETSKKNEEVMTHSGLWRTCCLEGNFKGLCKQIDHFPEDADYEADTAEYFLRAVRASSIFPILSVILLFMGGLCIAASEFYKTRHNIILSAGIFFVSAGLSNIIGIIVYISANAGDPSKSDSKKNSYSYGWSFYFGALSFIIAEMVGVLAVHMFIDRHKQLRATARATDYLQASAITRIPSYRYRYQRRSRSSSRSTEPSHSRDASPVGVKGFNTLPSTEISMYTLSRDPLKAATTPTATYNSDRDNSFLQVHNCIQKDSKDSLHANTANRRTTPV
Target sequence (P19491 whole entry, looked up): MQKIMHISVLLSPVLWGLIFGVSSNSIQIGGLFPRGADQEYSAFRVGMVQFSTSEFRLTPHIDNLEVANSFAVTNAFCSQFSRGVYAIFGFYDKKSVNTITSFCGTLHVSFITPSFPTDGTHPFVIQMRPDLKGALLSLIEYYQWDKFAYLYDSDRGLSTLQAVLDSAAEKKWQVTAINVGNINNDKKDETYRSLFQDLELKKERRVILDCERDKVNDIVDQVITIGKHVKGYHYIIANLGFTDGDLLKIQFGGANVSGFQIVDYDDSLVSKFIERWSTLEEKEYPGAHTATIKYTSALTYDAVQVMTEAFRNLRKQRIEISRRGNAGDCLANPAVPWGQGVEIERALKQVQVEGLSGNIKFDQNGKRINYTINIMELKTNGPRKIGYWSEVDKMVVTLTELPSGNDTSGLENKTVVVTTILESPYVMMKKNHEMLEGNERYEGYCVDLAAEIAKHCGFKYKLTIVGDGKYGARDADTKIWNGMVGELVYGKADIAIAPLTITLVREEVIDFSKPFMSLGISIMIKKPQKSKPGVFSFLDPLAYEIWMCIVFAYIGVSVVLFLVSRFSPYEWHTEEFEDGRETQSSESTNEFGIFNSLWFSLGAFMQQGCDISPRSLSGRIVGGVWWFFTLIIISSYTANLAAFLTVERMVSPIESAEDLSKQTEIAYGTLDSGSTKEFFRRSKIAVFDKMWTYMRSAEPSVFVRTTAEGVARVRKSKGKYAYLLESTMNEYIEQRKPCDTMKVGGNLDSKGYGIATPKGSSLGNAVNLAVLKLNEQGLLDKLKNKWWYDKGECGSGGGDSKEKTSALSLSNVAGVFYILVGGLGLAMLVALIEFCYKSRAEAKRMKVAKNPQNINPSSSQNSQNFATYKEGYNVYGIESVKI
An asterisk follows results filed as active; i = inactive; · = not tested or not shown; + = active, no number; ! = repeats disagree.

SMILES | GIRK2 act | AMPAR-TARP mod
COc1ccc(-c2csc(CN3CCN(C(=O)c4ccc(F)cc4F)CC3)n2)cc1 | · | i
Cc1cccc(-n2ncc3c(=O)n(CC(=O)N4CCc5ccccc54)cnc32)c1C | · | i
Cc1noc(C)c1CC(=O)Nc1ccccc1NC(=O)c1cccs1 | i | ·
COc1ccc(Nc2cc(C)nc(-n3cc([N+](=O)[O-])cn3)n2)cc1OC | i | i
CCOCC(=O)NCC1CCN(C(=O)Nc2ccccc2OC)CC1 | i | i
CCCCCNC(=O)CCCOc1ccc(C)cc1C | i | +
O=C(Cc1cccs1)Nc1ccc(CC(=O)N2CCOCC2)cc1 | i | i
CCc1nc(-n2nc(C)cc2N)c2c3c(sc2n1)CCC3 | i | +
O=C(COc1ccc2ccccc2c1)NCC(O)c1ccc(C(F)(F)F)cc1 (configuration not stated) | i | ·
CCCCn1c2ccccc2c2nnc(SCCN3CCOCC3)nc21 | · | i
COc1cccc(-n2ccn(CC(=O)Nc3ccc(OC)cc3OC)c(=O)c2=O)c1 | · | i
COc1ccc(C(CNC(=O)C(=O)Nc2ccccc2[N+](=O)[O-])N2CCOCC2)cc1 (configuration not stated) | i | ·
N=c1sc(/C=C2\C=Nc3ccccc32)c(O)n1-c1nccs1 | · | +
Cc1cc(C)n(CCNC(=O)CNC(=O)c2c[nH]c3ccccc23)n1 | i | i
O=C(NCC(O)c1ccc(C(F)(F)F)cc1)c1nc2ccccc2s1 (configuration not stated) | i | ·
COC(=O)C1=C(C)NC2=C(C(=O)CCC2)C1c1ccc(C(C)C)cc1 (configuration not stated) | · | i
NC(=O)C1CCN(C(=O)c2ccc3c(c2)[nH]c(=S)n2c4ccccc4nc32)CC1 | i | i
Cc1cccc(C)c1N1CCN(C(=O)c2ccc3c(c2)OCO3)CC1 | · | +
O=C(Cn1nc2c(c1NC(=O)CC1CCCCC1)CSC2)NCC1CCCO1 (configuration not stated) | i | i
CCN1CCc2c(sc(NC(=O)C3=COCCO3)c2-c2nc3ccccc3s2)C1 | · | i
COC(=O)c1sc2ccccc2c1S(=O)(=O)Nc1ccc(OC(F)(F)F)cc1 | · | i
CC1CN(S(=O)(=O)N2CCCCC2)CCN1S(=O)(=O)N1CCCCC1 (configuration not stated) | · | i
O=C(N1CCC(Cn2cccn2)CC1)C1(c2cccs2)CCCC1 | i | i
CCCn1c(=O)c2c(nc3n2CC(C)CN3c2ccccc2OC)n(C)c1=O (configuration not stated) | · | +
CSc1ncccc1C(=O)N1CCC(CNC(=O)c2ccccc2Br)CC1 | i | i
SMILES | GIRK2 act | AMPAR-TARP mod
Cc1cccc(Nc2ccc(N3CCN(S(=O)(=O)N(C)C)CC3)nn2)n1 | i | +
COc1cc(C(=O)Oc2ccc3c(c2)O/C(=C\c2cccs2)C3=O)cc(OC)c1OC | · | i
COCCn1c(=S)[nH]c2cc(C(=O)N3CCN(c4ccccc4)CC3)ccc2c1=O | i | i
CCc1cccc2sc(N(Cc3ccncc3)C(=O)c3ccc(C#N)cc3)nc12 | i | +
COCCCNC(=O)C(=O)Nc1c2c(nn1-c1ccc(Cl)cc1)CS(=O)(=O)C2 | · | i
O=C(NCC(c1ccc(F)cc1)N1CCOCC1)C(=O)Nc1cccc([N+](=O)[O-])c1 (configuration not stated) | i | i
NC(=O)c1ccc(NC(=O)CCc2csc(NS(=O)(=O)c3ccccc3)n2)cc1 | i | +
CC(C)CCNC(=O)C(=O)Nc1ccc(N2CCCCS2(=O)=O)cc1 | · | i
CCCCCn1c(C)c(C)n2c3c(=O)n(C)c(=O)n(C)c3nc12 | i | i
CCN1CCN(c2nc3c(c(=O)n(C)c(=O)n3C)n2CC(O)COc2ccccc2)CC1 (configuration not stated) | · | i
COc1ccc(N(Cc2ccccc2)S(=O)(=O)c2ccc3nncn3c2)cc1 | i | i
Cc1ccc(N2CCN(c3ccc(S(=O)(=O)c4ccccc4)nn3)CC2)c(C)c1 | i | i
CCOc1cccc2sc(N(Cc3ccccn3)C(=O)c3ccn(C)n3)nc12 | i | i
CCOc1ccc(S(=O)(=O)N2CCCC(C)C2)c2ccccc12 (configuration not stated) | · | i
CCOc1ccc(NC(=O)CSc2nccn3nc(-c4ccccc4)cc23)cc1 | i | i
O=C(Nc1ccc2c(c1)N(C(=O)C1CCCO1)CC2)c1ccc(C(F)(F)F)cc1 (configuration not stated) | i | +
O=c1[nH]c2sc3c(c2c(=O)n1-c1ccccc1)CCCC3 | i | i
Cc1cn2c3c(=O)n(C)c(=O)n(C)c3nc2n1-c1ccccc1OC/C=C/c1ccccc1 | · | i
Cc1cc(C)c2c(n1)nn1c(NCCCN(C)C)cc(C)nc21 | i | +
COC(=O)C12CC3CC(CC(NC(=O)C4CCN(S(C)(=O)=O)CC4)(C3)C1)C2 | i | i
O=C(Nc1cccc(-c2cnc3n2CCC3)c1)c1ccc(Br)o1 | i | +
CC(C)NC(=O)c1ccc2c(=O)n(Cc3ccccc3)c3nnc(SCC(N)=O)n3c2c1 | i | +
COc1ccc(C(=O)NCC(c2cccc3ccccc23)N(C)C)cc1OC (configuration not stated) | · | i
COc1cccc(C(CNC(=O)c2ccc([N+](=O)[O-])cc2)N2CCOCC2)c1 (configuration not stated) | i | i
Cc1nc2ccc(NC(=O)c3ccc(S(=O)(=O)C(C)C)cc3)cc2s1 | · | +
SMILES | GIRK2 act | AMPAR-TARP mod
CCN(CC)S(=O)(=O)c1ccc(C(=O)Nc2nnc(-c3cc(C)n(C)n3)o2)cc1 | i | +
O=S(=O)(NCC(O)c1ccc(C(F)(F)F)cc1)c1ccc2c(c1)CCCC2 (configuration not stated) | i | i
CCOC(=O)c1c(NC(=O)c2cc(C)nn2C)sc2c1CCN(CC)C2 | i | +
Cc1ccc(S(=O)(=O)CCCC(=O)N(Cc2ccccc2)Cc2ccccc2)cc1 | i | +
O=C(Nc1c2c(nn1-c1ccccc1)CS(=O)(=O)C2)C(=O)N1CCCC1 | i | +
CN(C)CCCN1C(=O)C(O)=C(C(=O)c2cc3ccccc3o2)C1c1cccc([N+](=O)[O-])c1 (configuration not stated) | i | i
COC(=O)Cn1c(-c2ccccc2)cn2c3c(=O)n(C)c(=O)n(C)c3nc12 | i | +
CCc1ccc(OCCS(=O)(=O)N2CCN(c3ncccn3)CC2)cc1 | i | i
Cc1ccc(NC(=O)CCSc2ccccc2)cc1N1CCCCC1=O | i | +
COCCCNC(=O)c1ccc2c(c1)ncn2-c1ccccc1 | i | i
c1coc(CNc2nc(N3CCOCC3)nc(N3CCOCC3)n2)c1 | i | i
COc1ccccc1NC(=O)C(C)Sc1nnnn1-c1ccc(Cl)cc1 (configuration not stated) | · | i
CCOc1ccccc1C(=O)N1CCN(c2ncnc3c2nnn3-c2ccc(OC)cc2)CC1 | · | +
CCOC(=O)C1CCN(C(=O)Cc2csc(Nc3cccc(C(F)(F)F)c3)n2)CC1 | i | +
CS(=O)(=O)N1CCN(C(=O)c2ccc3c(c2)ncn3-c2ccccc2)CC1 | i | i
COc1cc(OC)cc(C(=O)Nc2ccc(N3CCCC3=O)cc2)c1 | i | i
